Out of some 290,000 compounds screened, about 2,300 (0.79%) were called active. Cut-off read from the data, not from the text of the source: active = inhibition above about 22%; inactive = the rest. Shown is part of a subset that was picked to be rich in actives.
Assay: IEC-6 cell viability reduction – luminescence, cytotoxicity control for KLF5 inhibitor project, primary screen (AID 1825);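 note: 0% = plate median of test compound wells and 100% = cytotoxic reference compound wells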
Conditions: IEC-6 cytotoxicity, at 5 µM, stronger effect = higher value

| Compound | inhibition |
| --- | --- |
| COc1ccc(N2C(=O)/C(=C/c3ccco3)C(=O)NC2=S)cc1 | -11.8% (inactive) |
| Cc1cc2ccccn2c1C(C[N+](=O)[O-])c1c(F)cccc1Cl (stereo not given) | 47.4% (active) |
| CCOc1cccc(=NC2CCCCC2)c2c(C)[nH]c(C)c12 | -11.4% (inactive) |
| CCc1nc2ccccc2c(=O)n1-c1cccc(OC)c1 | -0.6% (inactive) |
| O=c1c2ccccc2nc(/C=C/c2ccco2)n1-c1ccccc1O | -4.9% (inactive) |
| COc1cc(Cn2c(N)c(C(=O)NCc3ccco3)c3nc4ccccc4nc32)cc(OC)c1OC | 7.4% (inactive) |
| CN(c1ccccc1)c1ccc([N+](=O)[O-])c2nonc12 | 13.2% (inactive) |
| COc1cc(-n2c(=S)[nH]c3ccc(C)cc3c2=O)c(Cl)cc1Cl | 27.3% (active) |
| COc1cc2nc(N3CCN(C(=O)[C@@H]4CCCO4)CC3)nc(N)c2cc1OC | -0.7% (inactive) |
| COc1ccc(-c2nn(CCC#N)cc2C(=O)O)cc1 | -8.6% (inactive) |
| CN(C)CC1Oc2ccccc2OC1(O)c1ccccc1 (stereo not given) | 10.6% (inactive) |
| COc1ccc(C(=O)CC2C(=O)N(C)C(=O)N(C)C2=O)cc1 | 2% (inactive) |
| COc1cccc(N2C(=O)NC(=O)/C(=C\c3ccc([N+](=O)[O-])s3)C2=O)c1 | -9.9% (inactive) |
| CC(=O)Nc1ccc(C(=O)C(Cc2ccccc2)N(C)C)cc1 (stereo not given) | -0.8% (inactive) |
| CCOP(=S)(OCC)C(O)CCCCCn1c(=O)c(F)cn(C2CCCO2)c1=O (stereo not given) | -1.2% (inactive) |
| Cc1nc2ccccc2c(=O)n1-c1ccc(Cl)cc1Cl | -4.8% (inactive) |
| COc1ccc(-c2nn(CCC#N)cc2C(=O)Nc2ccc(C(C)=O)cc2)cc1 | -1.6% (inactive) |
| CC1=CC(=Cc2sc3ccccc3[n+]2C)C=C(C)O1 | 25.9% (active) |
| CCCCCCCCCCCCn1ccc(=N)cc1 | 78.8% (active) |
| CC(=O)c1c(C)n(C(C)C)c2ccc(O)cc12 | 3.8% (inactive) |

Source: PubChem BioAssay AID1825 (The Scripps Research Institute Molecular Screening Center, 2009)
